In PubChem BioAssay AID1851 (National Center for Advancing Translational Sciences (NCATS), 2009):
“And” between values parts separate entries of the source, which are not always exact repeats. Equal values may be shown once. Screen size: about 16,000 compounds; about 4,000 (25%) were called active. Another 26% or so got no clear call; they are omitted. These entries were drawn from the full list. Values without a mark were called inactive. Calls follow the shape of the dose curve; as a rule, active = well fitted curve in the direction sought with a large enough effect; inconclusive = small, poorly fitted or top-dose-only effect, or effect the other way; inactive = no such curve, though single readings can be large or run the other way.

Target: Cytochrome P450 2C9 (Homo sapiens) (UniProt P11712)
Assay: Cytochrome panel assay with activity outcomes
Conditions: recombinant CYP, pro-luciferin dealkylation, luminescence, p450-cyp2c9; series mostly up to 57.1 µM; activity, negative = inhibition: at the top concentration
% is scaled to controls: 0 for no effect and ±100 for the full control effect.

Cytochrome P450 2C9 (Homo sapiens), sequence (P11712 whole entry, looked up): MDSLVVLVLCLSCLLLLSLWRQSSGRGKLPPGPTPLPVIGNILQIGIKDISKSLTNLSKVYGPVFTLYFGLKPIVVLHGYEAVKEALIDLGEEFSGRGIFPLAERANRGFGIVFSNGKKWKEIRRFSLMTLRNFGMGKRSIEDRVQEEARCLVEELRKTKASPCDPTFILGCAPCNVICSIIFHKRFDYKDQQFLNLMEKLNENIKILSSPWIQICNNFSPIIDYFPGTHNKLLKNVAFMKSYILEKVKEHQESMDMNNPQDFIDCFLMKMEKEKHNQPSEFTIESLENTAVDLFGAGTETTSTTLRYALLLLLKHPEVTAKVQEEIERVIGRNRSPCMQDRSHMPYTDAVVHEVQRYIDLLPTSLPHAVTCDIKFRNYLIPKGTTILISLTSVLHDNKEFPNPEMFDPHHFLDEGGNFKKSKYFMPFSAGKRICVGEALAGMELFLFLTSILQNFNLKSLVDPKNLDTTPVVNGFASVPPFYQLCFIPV

Structure (SMILES)	AC50	activity, negative = inhibition
CCOc1ccc(N(CC(=O)NCc2ccc(OC)cc2)S(=O)(=O)c2c(C)noc2C)cc1		14%
CCOC(=O)CN1C(=O)Nc2ccc(Br)cc2C1c1ccccc1 (configuration not stated)	6.31 µM (active)	
O=C(NC(=S)N(Cc1ccccc1)Cc1ccccc1)c1ccccc1F	0.891 µM (active)	
Cc1noc(C)c1-c1cncnc1Nc1ccccc1		-0.353% [at 2.29 µM]
COc1ccc(N2CCN(C(=S)Nc3cc(C)cc(C)c3)CC2)cc1		-13.1%
CC(C)=CCC/C(C)=C/CO/N=C1/C[C@@H](O)[C@@H](O)[C@@H]2[C@@H]3C(=O)N(C4CCCCC4)C(=O)[C@H]3CC[C@@H]12		-8.91% [at 11.4 µM]
O=C(C1CCN(S(=O)(=O)N2CCOCC2)CC1)N1CCN(Cc2ccccc2)CC1		-10.1%
CCOC(=O)C1=C(C)NC(=O)N[C@@H]1c1coc2cc(C)cc(C)c2c1=O		-14.5% [at 11.4 µM]
Cc1ccc([C@@H](O)c2cnc(C)n2Cc2ccccc2)cc1		-18.2% [at 11.4 µM]
N#Cc1cccc(NC(=O)N2CCC3(CC2)CCN(C(=O)c2ccco2)CC3)c1		-22.8%
C[N+]1(C)CCc2cc(O)c(O)cc2[C@H]1Cc1ccc(O)c(O)c1		6.54% [at 11.4 µM]
COc1c(/C=N/Nc2ccc([N+](=O)[O-])cc2[N+](=O)[O-])c(C)nn1-c1ccccc1	20 µM (active)	
COC(=O)CNC(c1ccccc1Cl)c1cc(Br)ccc1NC(=O)CCN1CCOCC1 (configuration not stated)	15.8 µM (active)	
C[N+](C)(C)CC[N+]1(C)Cc2c(Cl)c(Cl)c(Cl)c(Cl)c2C1		-8.79%
COc1ccc(C2c3c(ncn(CCN4CCOCC4)c3=N)Oc3ccc4ccccc4c32)cc1OC (configuration not stated)	8.91 µM (active)	
CN1CCN(c2ncc3nc(-c4cccc(C#N)c4)c(=O)n(CCC#N)c3n2)CC1		-17.2%
Cc1cc(C)c(NC(=O)C(C)Sc2nnc(-c3ccco3)n2-c2ccccc2)c(C)c1 (configuration not stated)	10 µM (active)	
CN(N=O)c1ccc(/C=C\c2ccnc3ccccc23)cc1		-6.97% [at 11.4 µM]
Fc1cc(Br)ccc1NC(=S)NCCc1ccccc1	10 µM (active)	
COc1ccccc1-c1cc(NCc2cccnc2)ncn1		-17.3% [at 2.29 µM]
CCO[C@H]1O[C@@H]([C@H](COCc2ccccc2)OCc2ccccc2)[C@@H](OCc2ccccc2)[C@H]1O	10 µM (active)	
CC(C)CN=C(N)N=C(N)N		-6.17% [at 11.4 µM]
O=C(NCCOC(=O)c1ccc(C(=O)OCCNC(=O)c2cccnc2)s1)c1cccnc1	3.98 µM (active)	

Structure (SMILES)	AC50	activity, negative = inhibition
CN(C)CCSCCO		13.5% [at 11.4 µM]
O=C1CCCC=C1[C@@H](O)CCOC(c1ccccc1)(c1ccccc1)c1ccccc1	0.794 µM (active)	
O=C(O)/C=C(/C(=O)O)[C@]12CCN3CC4=CCO[C@@H]5CC(=O)N[C@@H]1[C@H]5[C@H]4C[C@H]32		-2.53% [at 11.4 µM]
CC(C(=O)NC1CCCC1)N(C(=O)c1snc(C(N)=O)c1N)c1ccc2c(c1)OCCO2 (configuration not stated)	12.6 µM (active)	
COc1cnc(-c2ccccn2)nc1Oc1ccc(Cl)c2ccccc12	12.6 µM (active)	
COc1ncc2ncc(=O)n(Cc3cccs3)c2n1		-14.3%
N#Cc1ccccc1Sc1ccccc1N	5.01 µM (active)	
Cc1cccc(CCNc2nc3ccccc3n3nnnc23)c1		-13.9%
COc1cccc(-c2ccc3ncnc(NC4CC4)c3c2)c1		-17.4% [at 2.29 µM]
CCSC(N)=Nc1ccc(C(F)(F)F)cc1		-14.4%
COCCn1c(=O)cnc2cnc(Oc3cccc(Cl)c3)nc21	15.8 µM (active)	
CN(C)c1ccc(-c2cncnc2N(C)Cc2ccco2)cc1		-17.3% [at 2.29 µM]
O=C(O)c1cccc(N2CCCC2=O)c1	12.6 µM (active)	
CCCCCN(CCCCC)C(=O)[C@H](CCC(=O)O)NC(=O)c1ccc(Cl)c(Cl)c1	3.98 µM (active) and 1 µM (active)	
COc1ccccc1CN1CCC2(CC1)CCN(S(C)(=O)=O)CC2		-4%
CO[C@@H]1COC(=O)[C@H](Cc2ccccc2)NC(=O)C/C=C\[C@@H](C)[C@H](OC)COC(=O)[C@@H](C)NC(=O)C/C=C\[C@H]1C		-11.8% [at 11.4 µM] and -14.5% [at 11.4 µM]
COc1ccc(CCNC(=O)Cn2cnc3c2c(=O)n(C)c(=O)n3C)cc1OC		-21%
Cc1nc2cnc(Nc3ccccc3)nc2n(Cc2cccs2)c1=O		-13%
COc1ccccc1CN1CCCC2(CCN(C(=O)c3cccn3C)CC2)C1		0.81%
COc1cccc(-c2nnc3sc(-c4ccc(C)cc4)nn23)c1	10 µM (active)	
Cn1cccc1C(=O)N1CCC2(CC1)CCN(c1ccccc1)CC2		10.5%
Cc1ccc(N=C/C(C(=O)C(F)(F)F)=C(\O)c2cccs2)cc1	3.55 µM (active)	
Cn1c(CNS(=O)(=O)c2ccc(F)cc2)n[nH]c1=S	inactive	

Structure (SMILES)	AC50	activity, negative = inhibition
O=C(Nc1nnc(-c2ccc(Cl)cc2)o1)Nc1ccccc1Cl		-14.2%
CCOC(=O)N/N=C1/C[C@@H](O)[C@@H](O)[C@@H]2[C@@H]3C(=O)N(C(C)(C)C)C(=O)[C@H]3CC[C@H]12		-0.388% [at 11.4 µM]
CN1CCN(c2ccnc(-c3ccoc3)n2)CC1		4.59% [at 2.29 µM]
CC(=O)N1CCC2(CC1)CN(Cc1ccccc1)C2		17.2%
O=C(Nc1nnc(C2CC2)s1)c1cc(S(=O)(=O)N2CCN(c3ccccc3)CC2)ccc1Cl	7.08 µM (active)	
CC(=O)OC[C@@H]1O[C@@H](O/N=C2/C[C@@H](O)[C@@H](O)[C@@H]3[C@@H]4C(=O)N(C[C@@H]5CCCO5)C(=O)[C@H]4CC[C@@H]23)[C@H](OC(C)=O)[C@H](OC(C)=O)[C@@H]1OC(C)=O		-5.55% [at 11.4 µM]
COC(=O)[C@@]1(Cc2ccc(F)cc2)[C@H]2c3cc(C(=O)N4CCCC4)n(Cc4c(CO)[nH]cc(C)c4=O)c3C[C@H]2CN1C(=O)c1ccccc1	10 µM (active)	
Cn1cc(C(=O)N/N=C/C(Br)=C\c2ccccc2)ccc1=O		-26%
Nc1[nH]c(=O)nc2c1ncn2[C@H]1O[C@@H](CO)[C@@H](O)[C@@H]1O		-0.314% [at 11.4 µM]
Cc1ccc(C(=O)NCc2ccc(N3CCN(C(=O)OC(C)(C)C)CC3)cc2)cc1		-18.2%
Cc1ccc(NC(=O)Nc2nc(-c3ccc(C)s3)cs2)cc1	3.55 µM (active)	
O=P(O)(O)O[C@@H]1O[C@H](CO)[C@@H](O)[C@H](O)[C@@H]1O		8.79% [at 11.4 µM]
COC(=O)C1=C(C)NC(C)=C(C(=O)OCCSc2ccccc2)[C@@H]1C	3.16 µM (active)	
COCC(=O)N1CCC2(CC1)CN(Cc1ccccc1OC)C2		16.9%
COc1ccc(OCc2nnc(SCC(=O)O)n2N)cc1		-18.9%
CN1CCc2c(c3c(n2C)CCN(C)[C@H]3c2ccccc2F)[C@@H]1c1ccccc1F		13.7%
Cc1ccc(C(=O)/C=C/c2c[nH]c3ccccc23)cc1	2.82 µM (active)	
CS(=O)(=O)N1CCC[C@@]2(CCN(C(c3ccccc3)c3ccccc3)C2)C1		-11.3%
c1csc(CNc2cc(-c3ccoc3)ncn2)c1		-7.77% [at 2.29 µM]
Cn1cnc([N+](=O)[O-])c1Sc1nc(N)nc2c1ncn2Cc1ccccc1		4.6% [at 11.4 µM]
Cc1ccc(S(=O)(=O)ON=C2CCN(S(=O)(=O)c3ccccc3)CC2)cc1		-4.35%
CNc1nc(-c2cccc(C#N)c2)nc2ccccc12		-18.8% [at 2.29 µM]
Cc1ccc(S(=O)(=O)Nc2nc(C)c(NC(=O)Nc3ccc(Cl)cc3Cl)s2)cc1	7.94 µM (active)	

Structure (SMILES)	AC50	activity, negative = inhibition
NC(=O)CC(c1ccccc1)c1ccco1 (configuration not stated)		-10%
CC(C)C(=O)NCCc1nc2ccccc2n1CCCOc1ccc(Cl)cc1	3.16 µM (active)	
CCC(Sc1nc2n[nH]c(C)c2c(=N)n1-c1cccc(Cl)c1)C(=O)NCCOC (configuration not stated)	4.47 µM (active)	
COc1cc(/C=C(/NC(=O)c2ccccc2Cl)C(=O)O)cc(OC)c1OC		-5.09%
CCCOc1ccccc1C1CC(=O)NC(C)=C1C(=O)OCC(C)C (configuration not stated)	1.12 µM (active)	
O=S(=O)(c1ccccc1)N1CCC2(CCN(c3ncccn3)CC2)CC1		16.3%
CCNC(=S)NNC(=O)c1cc(C)on1		-15.8%
C[C@H]1CN(CCO)CCN1c1ccccc1		-1.76% [at 11.4 µM]
COc1ccc(S(=O)(=O)N2CCCCCC2)cc1N(C)S(=O)(=O)c1ccc(Cl)cc1	4.47 µM (active)	
CCOc1ccc(C2=[N+]([O-])C(C)(C)N(O)C2(C)C)cc1		-2.98%
C[C@@H](CNC(N)=O)NC(N)=O		20.8% [at 11.4 µM]
O=C(O)C[C@H](S)C(=O)O		10.9% [at 11.4 µM]
Cc1noc(C)c1-c1ccc2ncnc(N(C)Cc3ccco3)c2c1		-29% [at 2.29 µM]
O=C(CSCc1ccccc1Cl)NNC(=S)Nc1ccccc1	2.51 µM (active)	
O=S(=O)(c1ccccc1)N1CCC2(CC1)CN(Cc1ccccc1)C2		1.78%
CCOc1cc(/C=C2/NC(=O)N(CC(=O)Nc3cccc(C)c3)C2=O)ccc1OC		-14.1%
COc1cc(/C=N/NC(N)=O)c(Br)cc1OCC(=O)Nc1ccccc1C	3.16 µM (active)	
CCOC(=O)N1CCN(C(=O)CSCc2ccc(Cl)cc2)CC1		-29.6%
CC(C)(Oc1ccc(Cl)cc1)C(=O)Nc1ccncc1	0.501 µM (active)	
CC(C)OP(=O)(OC(C)C)C(NC(=O)c1ccc(Br)cc1)c1ccccc1 (configuration not stated)	10 µM (active)	
CN(C)c1ncnc2c1ncn2CCn1cnc2c(N(C)C)ncnc21		-7.75% [at 11.4 µM]
CC/C=C\CC[C@H](O)C1=CCCCC1=O		-1.13% [at 11.4 µM]
CCN1C(=O)[C@H]2[C@H]3[C@H](O)[C@H](O)C/C(=N/NC(=O)OCc4ccccc4)[C@@H]3CC[C@@H]2C1=O		-4.03% [at 11.4 µM]
